# Assay outcomes: PubChem BioAssay, several laboratories
# Shown are actives, neighbours in structure and some others; about 3.9% of the full set was active somewhere.
# Vc quorum ag: inducers of Vibrio cholerae quorum light production without autoinducers, primary screen, BH1578 luxS cqsA deficient, single point; V. cholerae BH1578 lux reporter, luminescence, 6 h; 350,000 compounds, 0.16% hits; activation, % at 18.7 µM; AID 588436, 2011; in the data active = activation mostly above about 9.7%, no sharp cut-off; inconclusive = no clear call, values can overlap the other calls; inactive = mostly below about 3.7%
# Anthrax LF inh2: Bacillus anthracis LF protease inhibitors, primary screen, biochemical, multiplex microsphere, MLPCN library; Lethal factor (Bacillus anthracis), P15917; multiplex microsphere protease cleavage assay; inhibition, % at 10 µM; 360,000 compounds, 0.12% hits; AID 588501, 2011; note: plate controls were buffer without enzyme for full effect and enzyme alone for no effect
# Target sequence (P15917 whole entry, looked up): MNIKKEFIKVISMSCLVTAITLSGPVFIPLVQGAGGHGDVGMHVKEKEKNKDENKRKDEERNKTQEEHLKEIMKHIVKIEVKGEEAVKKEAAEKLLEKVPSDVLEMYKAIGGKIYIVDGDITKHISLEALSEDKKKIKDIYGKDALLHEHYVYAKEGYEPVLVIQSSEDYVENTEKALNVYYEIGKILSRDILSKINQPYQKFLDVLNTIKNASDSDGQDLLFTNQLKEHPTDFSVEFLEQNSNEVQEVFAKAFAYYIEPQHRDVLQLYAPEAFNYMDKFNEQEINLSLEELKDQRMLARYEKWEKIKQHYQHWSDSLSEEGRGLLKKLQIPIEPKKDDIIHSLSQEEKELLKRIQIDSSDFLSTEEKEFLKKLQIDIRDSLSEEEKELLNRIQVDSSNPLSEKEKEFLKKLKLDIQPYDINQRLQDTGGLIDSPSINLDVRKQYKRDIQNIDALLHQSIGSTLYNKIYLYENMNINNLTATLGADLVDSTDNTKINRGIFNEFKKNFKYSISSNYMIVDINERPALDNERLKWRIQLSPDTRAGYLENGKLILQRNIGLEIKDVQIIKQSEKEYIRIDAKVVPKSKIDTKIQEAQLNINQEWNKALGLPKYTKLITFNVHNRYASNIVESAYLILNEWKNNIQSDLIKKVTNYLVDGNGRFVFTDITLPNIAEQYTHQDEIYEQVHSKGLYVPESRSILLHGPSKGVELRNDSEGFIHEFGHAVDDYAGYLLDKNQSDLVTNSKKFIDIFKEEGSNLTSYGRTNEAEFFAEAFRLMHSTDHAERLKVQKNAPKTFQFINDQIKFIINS
# MazF activator: activators of E. coli MazEF toxin-antitoxin RNase, primary screen, biochemical, fluorescence, uHTS | 350,000 compounds, 0.32% hits | activation, % at 20 µM | FAM/BHQ RNA-DNA oligo cleavage fluorescence, 5 h | Endoribonuclease toxin MazF (Escherichia coli (strain K12)), P0AE70; in the data active = activation above about 50%
# BoNT F protease: BoNT/F light chain protease inhibitors, primary screen, biochemical, flow cytometry, MLPCN library | Botulinum neurotoxin type F light chain protease (Clostridium botulinum) | Multiplex microsphere protease cleavage assay | inhibition, % at 10 µM | 360,000 compounds, 0.22% hits; in the data active = inhibition above about 35%, passing the limit was not always enough; inconclusive = no clear call, values can overlap the other calls; note: plate controls were buffer without enzyme for full effect and enzyme alone for no effect
# BoNT-A LC inh2: BoNT/A light chain protease inhibitors, primary screen, biochemical, flow cytometry, MLPCN library; Botulinum neurotoxin type A light chain protease (Clostridium botulinum A str. ATCC 3502); multiplex microsphere protease substrate cleavage; inhibition, % at 10 µM; 360,000 compounds, 0.17% hits; note: plate controls were buffer without enzyme for full effect and enzyme alone for no effect
# Bead autofluor: flagged as autofluorescent in microsphere protease counterscreen; fluorescence intensity (test concentration not listed); compound autofluorescence counterscreen, microsphere flow cytometry; hits give high values; 360,000 compounds, 3.1% hits; in the data active = fluorescence intensity above about 16000; inconclusive = no clear call, values can overlap the other calls
# Starred values were filed as active, the others as inactive; i = inactive; ? = inconclusive; . = no result given. Cut-off read from the data, not from the text of the source, unless noted: active = inhibition above about 30%; inconclusive = no clear call, values can overlap the other calls; inactive = below that.
SMILES,Vc quorum ag,Anthrax LF inh2,MazF activator,BoNT F protease,BoNT-A LC inh2,Bead autofluor
O=C(CSc1nnc(-c2ccco2)n1CC1CCCO1)N1CCCCC1 (stereo not given),-0.2,1.4,6.5,2.2,1.8,21580*
CCOc1ccc(C2C(C#N)=C(C)NC3=C2C(=O)c2ccccc23)cc1 (stereo not given),-5.9,4.0,10.5,3.6,2.7,22424*
COc1ccc(NC(=O)N(C)C[C@@H]2OCc3cnnn3CCCC(=O)N([C@H](C)CO)C[C@@H]2C)cc1,i,4.2,-1.7,7.9,0.1,2955
CCCOP(=O)(c1ccc(N(C)C)cc1)C(O)c1ccncc1 (stereo not given),3.0,-7.7,0.4,2.6,1.5,19418*
O=C(c1cc2ccccc2o1)N1CCN(S(=O)(=O)c2c(F)cccc2F)CC1,-0.6,-14.2,6.7,-84.4,-54.2,20189*
Cc1ccccc1-c1csc(C(O)c2cccnc2)n1 (stereo not given),i,-10.1,.,3.5,-0.3,3663
CCCC(=O)C1=C(O)C(C(=O)OC)C(C)(C)CC1=Nc1ccc(N)cc1 (stereo not given),-1.9,-0.2,13.2,9.3,4.2,21083*
CC(Sc1nnc2c(n1)[nH]c1ccccc12)C(=O)NC1CCCCC1 (stereo not given),-0.3,0.1,-1.0,-0.4,0.1,4464
NC(=O)CCCCC(=O)OCCCc1cccs1,-1.4,0.5,1.2,1.1,-0.7,16230*
Cc1ccc(C2=NN(S(=O)(=O)c3ccccc3)C(c3ccccc3O)C2)cc1 (stereo not given),-0.3,1.0,31.5,-28.6,9.1,11550
O=C(CCl)Nc1cccc(S(=O)(=O)NC2=NCCC2)c1,-0.5,-11.9,9.6,1.6,-0.7,4868
COc1ccccc1CNC(=O)CCCNC(=O)c1ccc(Cl)cc1,-0.3,5.4,7.4,-6.4,1.2,3064
CON/C=C(\C=Nc1ccc(Cl)cc1)c1ncc(C(F)(F)F)cc1Cl,2.0,-3.6,2.5,-1.1,-0.4,23332*
CCOC(=O)c1c(C)[nH]c(C(=O)COC(=O)c2ccccn2)c1C,i,-2.1,5.5,-0.8,1.9,19471*
CCOC(=O)c1c(-c2ccccc2)csc1NC(=O)c1ccc(S(=O)(=O)N2CC(C)OC(C)C2)cc1 (stereo not given),1.7,-1.4,-5.9,-0.8,1.6,23061*
COc1ccccc1N(C(=O)c1snc(C(N)=O)c1N)C(C(=O)NC1CCCC1)c1ccco1 (stereo not given),-0.2,-0.9,2.5,-1.7,-1.1,23621*
COc1ccc(CNC(=O)/C=C/c2cc([N+](=O)[O-])ccc2OC(F)F)cc1,-0.2,1.5,6.7,-1.6,?,16762*
O=P(OC1CCCCC1)(OC1CCCCC1)C(O)c1c(Cl)cccc1Cl (stereo not given),3.8,0.5,-0.3,-4.8,-2.2,17127*
CC(C)(C)OC(=O)N1CC(O)CC1C(=O)OCC(=O)c1ccc(Cl)cc1 (stereo not given),5.0,-4.4,5.2,7.8,6.9,20684*
Cc1cc2n(n1)C(c1sccc1C)Nc1ccccc1-2 (stereo not given),-0.4,?,10.1,?,?,?
COc1cc(C(=O)N2CCN(C(=O)c3ccco3)CC2)c([N+](=O)[O-])cc1OC,-0.5,-7.1,1.8,-5.0,-0.2,4634
Cc1ccc(NC(=S)NNC(=O)Cn2nc([N+](=O)[O-])cc2C)cc1,-0.4,0.4,10.0,1.1,0.2,10232
O=C(NC1CCCCCCC1)c1ccc2c(c1)OCO2,i,1.0,-4.2,-5.6,-0.9,3642
CCOC(=O)c1c(C)n(C)c2cc(Br)c(OC)cc12,i,-8.6,1.6,0.2,1.3,4129
N#Cc1ccsc1NC(=O)CN1C(=O)NC2(CCCCC2)C1=O,i,-2.6,-17.9,8.0,2.5,4408
SMILES,Vc quorum ag,Anthrax LF inh2,MazF activator,BoNT F protease,BoNT-A LC inh2,Bead autofluor
Cc1ccc(Oc2ccc(NC(=O)CCC(=O)OCC(=O)c3cccs3)cc2)cc1C,-0.2,-6.8,-1.5,-1.4,0.4,16284*
Oc1ccc(-c2cc(-c3ccc(O)cc3)nc(-c3ccccc3)n2)cc1,1.5,-1.1,59.3*,-7.6,-1.1,3811
CCCSC1=C(C#N)C(c2ccc(Cl)cc2Cl)CC(=O)N1 (stereo not given),-0.9,-1.4,-5.2,-4.8,-3.0,24553*
O=C(NC(Cc1ccccc1)C(=O)N1CCN(S(=O)(=O)c2ccccc2)CC1)c1ccccc1 (stereo not given),-0.6,-0.3,1.3,11.9,2.9,4175
O=C(c1ccc2c(c1)[nH]c(=S)n1c3ccccc3nc21)N1CCN(c2ncccn2)CC1,i,-2.1,90.9*,-13.2,0.5,4444
CC1CCCCN1CCNS(=O)(=O)c1ccc2c(c1)oc(=O)n2C (stereo not given),i,-2.9,-1.5,-6.1,?,22199*
Cc1ccc(-c2nnc(SCc3nc4ccccc4[nH]3)n2Cc2ccco2)cc1,-0.4,-1.1,1.9,-3.6,-0.4,10056
Cc1cccc(OCCNc2cc(N3CCN(CCO)CC3)ccc2[N+](=O)[O-])c1,-0.5,-2.6,-4.3,2.8,0.5,2595
CCOC(=O)c1c(-c2cc(OC)c(OC)c(OC)c2)csc1NC(=O)c1ccccc1,-1.1,-3.7,-2.7,0.0,0.3,3874
O=C(Nc1ccccc1)N1CCn2c1nc1ccccc12,-0.5,-2.2,-7.6,-3.2,-0.6,4462
COc1cccc(C2=NOC(C(=O)Nc3cc(OC)c(OC)c(OC)c3)C2)c1 (stereo not given),-0.6,-4.1,-2.0,-3.0,-2.8,21270*
C=CCc1cc(C=O)cc(OCC)c1O,i,-1.0,6.5,1.4,-1.2,4521
CC(=O)N1CC2(CC(c3ccccc3C(F)(F)F)=NO2)CN1c1ccc(Cl)cc1 (stereo not given),-0.3,-7.1,-6.6,-7.0,-0.3,3660
O=C(C1CCCN(S(=O)(=O)Cc2ccccc2)C1)N1CCC(Cc2ccccc2)CC1 (stereo not given),i,-1.8,-6.8,4.5,3.9,21341*
COC(=O)c1ccccc1NC(=O)NCC1CCCO1 (stereo not given),-2.0,-2.1,4.0,-0.8,0.5,22874*
COc1ccc(C(C(=O)NCC2CCCO2)N(C(=O)CNC(=O)c2cccs2)c2ccc(C)cc2)cc1OC (stereo not given),-0.2,1.9,6.8,-3.2,0.4,2701
Cc1ccc2c(c1)N(CC(=O)N1CCCc3ccccc31)C(=O)CO2,i,-3.9,5.8,-1.4,-0.9,16620*
COc1cnc(SC)nc1Nc1ccc(C#N)cc1,-0.6,2.5,-4.0,6.2,2.7,3108
COc1ccc(S(=O)(=O)N(CC(=O)NC(C)C)Cc2ccccc2)cc1,i,-0.8,-1.1,6.4,-0.5,7545
c1ccc(-n2c(-c3ccncc3)nnc2-c2ccco2)cc1,-7.1,-1.7,0.5,3.9,-0.1,16681*
Cc1ccc(S(=O)(=O)N2CCN(S(=O)(=O)c3ccc(C)cc3)C3OCCOC32)cc1 (stereo not given),i,-1.1,0.4,-2.0,-1.5,16671*
